Compound activity (PubChem BioAssay)
LASV entry inh – qHTS for Inhibitors of binding or entry into cells for Lassa Virus; 18,000 tested, 4.1% active; Lassa virus pseudotyped entry inhibition, cell-based qHTS; Potency, µM (series often up to 49.2 µM), for the others: at the top dose activity change, negative = inhibition, hits mostly inhibitors
MARV entry inh – qHTS for Inhibitors of binding or entry into cells for Marburg Virus; Marburg virus pseudotype entry/binding inhibition, cell-based; Potency, µM (highest dose often 49.2 µM), without a hit: top-dose activity change, negative = inhibition, hits mostly inhibitors; 18,000 tested, 6.5% active; AID 720532, 2013
An asterisk follows results filed as active; ! = a repeat was not active; [ ] = remark or other dose. Hits are enriched below; roughly 8.6% of the tested compounds scored in any of these assays. The call rests on the fitted dose curve; tested in HEK293 cells. On the % scale 0 is the no-effect control and ±100 the full control effect; potency means the concentration at half of the fitted maximal effect.

`C[C@H](Cc1ccccc1)Nc1ncnc2c1ncn2[C@@H]1O[C@H](CO)[C@@H](O)[C@H]1O` gave LASV entry inh 13.3% and MARV entry inh 34.7%.
`COc1cc(OC)c2nc(-c3cc4c(c(OC)c3)OCCN(C(=O)CC3NC(=O)c5ccccc53)C4)cc(C)c2c1` (stereo not drawn) gave LASV entry inh -34.8% and MARV entry inh -4.2%.
Screening O=C(OC1CNC(C#Cc2cc3ncnc(Nc4ccc(OCc5cccc(F)c5)c(Cl)c4)c3s2)C1)N1CCOCC1 (stereo not drawn) returned LASV entry inh inconclusive and MARV entry inh 12.5µM*.
For C[C@@H]1[C@@H](c2ccccc2)Oc2c(Cl)cccc2S(=O)(=O)N1Cc1cccc(Cl)c1 the results were LASV entry inh -10.4% and MARV entry inh 15.6%.
For FC(F)(F)c1cccc(C2=CCN(CCc3ccc4ccccc4c3)CC2)c1 the results were LASV entry inh -1.1% and MARV entry inh -0.5%.
Screening O=S1(=O)N[C@@H](Cc2ccccc2)COc2c(Cl)cccc21 returned LASV entry inh 7.7% and MARV entry inh 3.8%.
CS(=O)(=O)CCNCc1cc(-c2cc3c(Nc4ccc(OCc5cccc(F)c5)c(Cl)c4)ncnc3s2)cs1 was read as LASV entry inh -69.3% and MARV entry inh inconclusive.
Screening CC(=O)N[C@@H](C=O)[C@H](O)[C@H](O)[C@@H](O)CO returned LASV entry inh -0.7% and MARV entry inh -8.4%.
COc1cc(-c2ccc(C(F)(F)F)cn2)cc2c1OCCN(S(=O)(=O)C[C@]13CC[C@H](CC1=O)C3(C)C)C2 was read as LASV entry inh 12.6µM* and MARV entry inh inconclusive.
For Cc1c(C(=O)NN2CCCCC2)nn(-c2ccc(Cl)cc2Cl)c1-c1ccc(Cl)cc1 the results were LASV entry inh 15.8µM* and MARV entry inh 14.1µM*.
C[C@@H]1C[C@H](C)C[C@H](C)[C@@H](O)CC(=O)O[C@H]([C@H]2CCC[C@H]2C(=O)O)C/C=C/C=C(/C#N)[C@H](O)[C@@H](C)C1 was read as LASV entry inh inconclusive and MARV entry inh 10µM*.
For CC(C)=CCCC1(C)C=Cc2c(O)c3c(c(CC=C(C)C)c2O1)OC12C(=CC4CC1C(C)(C)OC2(C/C=C(/C)C(=O)O)C4=O)C3=O (stereo not drawn) the results were LASV entry inh 5.01µM* and MARV entry inh 2.82µM*.
`COc1cccc([C@H]2Oc3ccc(OC)cc3C(=NOCC[C@@H]3C=C[C@H](OC(C)=O)[C@@H](COC(C)=O)O3)[C@H]2O)c1` gave MARV entry inh -24.0%[8.59 µM].
c1ccc2c(c1)SCc1c-2[nH]c2ccccc12 was read as LASV entry inh inconclusive and MARV entry inh 11.2µM*.
For Oc1ccc(/C=C/c2cc(O)cc(O)c2)cc1 the results were LASV entry inh 7.94µM* and MARV entry inh 7.08µM*.
CN(C)CCOc1ccc(-c2cc(-c3ccc4c(c3)CCC4=NO)c(-c3ccncc3)o2)cc1 was read as MARV entry inh 1.99µM*.
For COC(=O)Nc1nc2ccc(Oc3ccc(NC(=O)Nc4cc(C(F)(F)F)ccc4F)cc3)cc2s1 the results were LASV entry inh 6.2% and MARV entry inh inconclusive.
For Clc1ccc(C(OCCN2CCCCC2)c2ccccc2)cc1 (stereo not drawn) the results were LASV entry inh inconclusive and MARV entry inh 12.6µM*.
For CC1=C(\C=C/C(C)=C/C=C\C(C)=C\C(=O)O)C(C)(C)CCC1 the results were LASV entry inh -0.9% and MARV entry inh inconclusive.
Screening FC(F)(F)c1cc(CO[C@H]2CCCN[C@H]2c2ccccc2)cc(C(F)(F)F)c1 returned LASV entry inh 25.1µM* and MARV entry inh 10µM*.
`COc1cc(/C=C/C(=O)O[C@H]2CC[C@]34C[C@]35CC[C@]3(C)[C@@H]([C@H](C)CCC=C(C)C)CC[C@@]3(C)[C@@H]5CC[C@H]4C2(C)C)ccc1O` gave LASV entry inh 25.1µM*! and MARV entry inh 0.5%.
For COC1=CC(=O)C(C(=O)c2ccccc2)=CC1=O the results were LASV entry inh -3.6% and MARV entry inh 10.3%.
`COCCNc1nc(-c2ccccc2C)nc2ccccc12` gave LASV entry inh -2.1% and MARV entry inh -1.4%.
For Cc1c(C(=O)NCc2cccc(F)c2)sc2ncnc(NCC3CCCO3)c12 (stereo not drawn) the results were LASV entry inh -12.1% and MARV entry inh -18.1%.
For Cc1cccc(CNc2nc(-c3ccccc3CN(C)C)nc3ccccc23)c1 the results were LASV entry inh inconclusive and MARV entry inh 11.2µM*.
Cc1ccc(O)c2ncccc12 was read as LASV entry inh 12.1% and MARV entry inh 32.8%.
O=C1c2ccccc2C(=O)N1CCCC[C@]12Cc3c(ccc4ccccc34)[C@H](O1)c1c(cc(-c3ccccc3)oc1=O)O2 was read as LASV entry inh -13.5%[8.59 µM] and MARV entry inh inconclusive.
`CCN1C(=NCCc2cccnc2)NC(c2ccccc2)C(C(=O)OC)=C1C` (stereo not drawn) gave LASV entry inh -7.9%[8.59 µM] and MARV entry inh inconclusive.
For COC/C=C/C1=CC2=CC(=O)C(C)(OC(=O)c3cnc4ccccc4n3)C(=O)C2=CO1 (stereo not drawn) the results were LASV entry inh 5.62µM* and MARV entry inh 14.5%.
Screening Cc1nnc(-c2ccc(C)c(-c3ccc(C(=O)NCc4ccc(Cl)cc4)cc3)c2)o1 returned MARV entry inh 2.81µM*.
Screening CCOC(=O)CN1C(=O)[C@@]2(CC(C)=CC[C@@H](COc3ccccc3)O2)c2ccccc21 returned MARV entry inh -19.5%[8.59 µM].
`OCCCNc1nccc(-c2c(-c3ccc(F)cc3)nn3cc(C(F)(F)F)ccc23)n1` gave LASV entry inh -38.8% and MARV entry inh inconclusive.
`CN1[C@@H](c2ccccc2)COc2c(Cl)cccc2S1(=O)=O` gave LASV entry inh -44.3% and MARV entry inh -9.5%.
For C/C1=C2N=C(/C=C3N=C(/C(C)=C4\[N-][C@@](C)([C@@H]5N=C1[C@](C)(CCC(=O)NCC(C)OP(=O)(O)O[C@H]1[C@@H](O)[C@@H](n6cnc7cc(C)c(C)cc76)O[C@@H]1CO)[C@H]5CC(N)=O)[C@@](C)(CC(N)=O)[C@@H]4CCC(N)=O)[C@@](C)(CC(N)=O)[C@@H]\3CCC(N)=O)C(C)(C)[C@@H]/2CCC(N)=O.CC(=O)O.[Co] (stereo partly drawn) the results were LASV entry inh 3.16µM* and MARV entry inh 2.82µM*.
For CCN1C(=NCc2cc(OC)c(OC)c(OC)c2)NC(c2cccc(F)c2)C(C(=O)OC)=C1C (stereo not drawn) the results were LASV entry inh 22.3%[8.59 µM] and MARV entry inh -5.5%[8.59 µM].
Screening C[C@H]1C(C(=O)N2CCCC2)=Cc2[nH]c(=O)[nH]c2C=C1c1ccccc1 returned LASV entry inh 4.0%[8.59 µM] and MARV entry inh 18.4%[8.59 µM].
Screening CC(C)[C@@]1(NC(=O)[C@H]2CC3c4cccc5[nH]cc(c45)C[C@H]3N(C)C2)O[C@@]2(O)C3CCCN3C(=O)[C@@H](Cc3ccccc3)N2C1=O (stereo partly drawn) returned LASV entry inh -16.3% and MARV entry inh 8.91µM*.
`CCN1C(=O)[C@@H]2[C@H]3[C@H](O)[C@H](O)CC(=NOCC[C@@H]4C=C[C@H](OC(C)=O)[C@@H](COC(C)=O)O4)[C@@H]3CC[C@H]2C1=O` gave LASV entry inh -1.4%[8.59 µM] and MARV entry inh -14.6%[8.59 µM].
For Cc1cc2c(C(C)C)c(O)c(O)c(C=O)c2c(O)c1-c1c(C)cc2c(C(C)C)c(O)c(O)c(C=O)c2c1O the results were LASV entry inh 11.2µM* and MARV entry inh 20µM*.
For CCC1/C=C/C=CCC(C)C(O)[C@@](C)(O)C(=O)C(C)C(O)C(C)C(=O)C(C)C(O)C(C)C=CC(=O)O[C@H]2C(C)C(CC1)O[C@]1(CCC(C)C(CC(C)O)O1)C2C (stereo partly drawn) the results were LASV entry inh inconclusive and MARV entry inh 0.0794µM*.
`CCCCNc1ccc(C(=O)OCCN(C)C)cc1` gave LASV entry inh -2.1% and MARV entry inh inconclusive.
Screening O=C(OC1CNC(C#Cc2cc3ncnc(Nc4ccc5c(cnn5Cc5ccccc5)c4)c3s2)C1)N1CCOCC1 (stereo not drawn) returned LASV entry inh 0.397µM* and MARV entry inh inconclusive.
